From PubChem BioAssay
HIV RNase H inh-1 = blocks HIV-1 RNase H cleavage of RNA/DNA duplex; P04585; RT-RNase H RNA/DNA duplex cleavage, fluorescence; inhibition, % at 10 µM; 65,000 compounds, 1.9% hits; AID 565; in the data active means inhibition above about 50%
HIV RNase H inh-2 = confirmation of HIV-1 reverse transcriptase RNase H inhibitors; 1,000 compounds, 39% hits; inhibition, % at 10 µM; Recombinant RT RNase H, fluorescent RNA/DNA duplex cleavage; shares compounds with HIV RNase H inh-1; in the data active means inhibition above about 48%; inconclusive means no clear call, values can overlap the other calls
* = called active by the depositor; ? = inconclusive. This excerpt belongs to a sample that is enriched for hits.

SMILES | HIV RNase H inh-1 | others
Cc1ccc(-n2c(SCC(N)=O)nc3c([nH]c4ccccc43)c2=O)cc1 | -1
Cc1cc(NC(=O)CSc2cn(C)c3ccccc23)no1 | -15
O=C(NCCSCc1ccccc1)c1cc(S(=O)(=O)N2CCOCC2)ccc1F | 7
COc1ccc(-c2nnc3sc(-c4ccccn4)nn23)cc1 | -3
Cc1noc(C)c1S(=O)(=O)N1CCC(C(=O)Nc2ccc(OC(F)(F)F)cc2)CC1 | 14
CCOc1cc(C(=O)CSc2nnc(CNc3ccc(Cl)cc3)o2)ccc1NC(=O)CC | 67* | HIV RNase H inh-2=14
CN(C)CCCN1C(=O)C(=O)/C(=C(/O)c2ccc3c(c2)OCO3)C1c1cccnc1 (centres undefined) | -1
COc1ccc(NCc2cc3cc(OC)ccc3[nH]c2=O)cc1 | 56* | HIV RNase H inh-2=1
CCOC(=O)c1cc2sccc2n1CC(=O)c1ccc2c(c1)OCCO2 | -12
N#Cc1c(NC(=O)CSCC(=O)O)sc2c1CCCC2 | -3
Cc1ccc(S(=O)(=O)CCc2nnc(NC(=O)C3CCCO3)s2)cc1 (centres undefined) | 37
Cc1cc(NS(=O)(=O)c2ccc(NC(=O)CCCC(=O)O)cc2)nc(C)n1 | 4
O=C1CCCCCN1C(=O)c1cccc(C(=O)N2CCCCCC2=O)c1 | -7
COc1ccc(C2=NO[C@@H]3C(=O)N(c4cccc(C)c4C)C(=O)[C@H]23)cc1OC | 6
S=C(c1ccc(-c2cc(Cl)ccc2Cl)o1)N1CCOCC1 | -39
COc1ccc(OC)c(C2=NOC(C(=O)Nc3cc(C)nn3-c3ccccc3)C2)c1 (centres undefined) | -5
CCC(=O)N(Cc1cc(=O)[nH]c2ccccc12)c1cccc(C)c1 | 70* | HIV RNase H inh-2=2
Clc1ccc(-c2nnc3sc(-c4ccccn4)nn23)cc1 | -8
COc1cc(N2C(=O)NC3CC2(C)Oc2ccc(Br)cc23)cc(OC)c1OC (centres undefined) | 5
COc1ccc(NC(C)=O)cc1NC(=O)CCn1c(=O)sc2ccccc21 | -2
O=C(CSc1nnc(Nc2ccccc2)s1)NCc1ccco1 | -5
c1ccc(-n2c(Sc3cnccn3)nnc2-c2cccs2)cc1 | -21
CCN1CCN(c2nc(C)nc3c2sc(=S)n3C)CC1 | 90* | HIV RNase H inh-2=65*
c1ccc(Cc2nnc3sc(-c4cccs4)nn23)cc1 | 85* | HIV RNase H inh-2=33
c1ccc(-c2nn3c(-c4ccccc4)nnc3s2)cc1 | -27
SMILES | HIV RNase H inh-1 | others
O=C(COC(=O)CCC(=O)c1ccc2c(c1)OCCO2)NCc1ccc2c(c1)OCO2 | -21
CCOc1cc(S(=O)(=O)N2CCN(Cc3ccccc3)CC2)ccc1Br | -7
CC1CCCCN1C(=O)CSc1nnc(-c2c[nH]c3ccccc23)o1 (centres undefined) | -15
Cc1cccc(N2CSC3=C(C#N)C(c4ccc(C)o4)CC(=O)N3C2)c1 (centres undefined) | 94* | HIV RNase H inh-2=55*
COC(=O)c1ccccc1S(=O)(=O)N(Cc1cc2cc3c(cc2[nH]c1=O)OCO3)C1CCCCC1 | 53* | HIV RNase H inh-2=52*
CCOc1ccc(N(CC(=O)NC(C)CC)S(=O)(=O)c2c(C)noc2C)cc1 (centres undefined) | 0
CCn1cc(C(=O)N2CCOCC2)c(=O)c2cc(S(=O)(=O)N(C)C3CCCCC3)ccc21 | -7
Cc1nnc(NC(=O)C2CCCO2)s1 (centres undefined) | 32
COc1ccc(-c2nc(CS(=O)(=O)CC(=O)NCCc3cc(OC)ccc3OC)c(C)o2)cc1 | -7
CCSc1nnc(Cc2cc(=O)[nH]c(=O)[nH]2)n1-c1cc(C)ccc1C | -14
CCOC(=O)C1C(C#N)=C(N)OC(C)=C1c1ccncc1 (centres undefined) | -12
Cn1c(=O)n(CCc2ccccc2)c(=O)c2c1nc1n2CCN1c1ccccc1 | 9
CCc1nnc(NC(=O)CSc2nccn2-c2cc(C)cc(C)c2)s1 | -20
COc1ccc(C(=O)N(CN2CCCC2=O)c2nccs2)cc1OC | -26
Cc1cc(C)nc(N2CCCC(C(=O)NCCC3=CCCCC3)C2)n1 (centres undefined) | -6
COc1ccc(-c2nsc(SCC(=O)Nc3cc(C)on3)n2)cc1 | 84* | HIV RNase H inh-2=61*
O=C(Nc1ccccc1)N1CCCC(c2nc(-c3cccs3)no2)C1 (centres undefined) | 8
CCn1c2ccccc2c2nnc(SCC(=O)c3ccccc3)nc21 | 2
COc1ccc(C)cc1NC(=O)C1CCCN(S(=O)(=O)c2c(C)noc2/C=C/N(C)C)C1 (centres undefined) | -3
CCc1nn(-c2cc(Cl)ccc2OC)c2c1C(=O)CCC2 | 0
COc1ccc(C(c2nnnn2C(C)(C)C)N2CCN(c3nc4ccccc4s3)CC2)cc1 (centres undefined) | -4
CC1CC(C)CN(CC(C)(C)NS(=O)(=O)c2ccccc2)C1 (centres undefined) | -2
Cc1ccc(N2C(=O)[C@@H]3C(c4ccc(F)cc4)=NO[C@@H]3C2=O)cc1 | 2
Cc1cc(N/C=C2\CCCCC2=O)no1 | -2
Clc1ccccc1-c1nnc2sc(-c3cccs3)nn12 | 1
SMILES | HIV RNase H inh-1 | others
Cc1ccc(Sc2oc(/C=N/n3cnnc3)cc2Br)cc1 | -27
Cc1ccc(N(CN2CCCC2=O)C(=O)c2ccc(OC(C)C)cc2)cc1 | -3
CCS(=O)(=O)N1CCN(S(=O)(=O)c2ccc(F)cc2)CC1 | -8
O=c1c2ccccc2n2cnnc2n1-c1ccccc1 | -14
O=C(CSc1nnnn1-c1ccc2c(c1)OCCO2)OC1CCCCC1 | 87* | HIV RNase H inh-2=28
O=C(Cn1c(NCCCO)nc2ccccc21)c1cccc(Br)c1 | 4
CCOC(=O)c1cc(NC(=O)c2c(C)noc2C)cc(C(=O)OCC)c1 | -8
CCOc1ccccc1C1C2C(=O)N(c3ccccc3)C(=O)C2ON1c1ccccc1 (centres undefined) | 9
COc1ccc(Cc2nnc3n2N=C(c2cc4ccccc4o2)CS3)cc1OC | 71* | HIV RNase H inh-2=47
Cc1csc(NC(=O)c2cccc(S(=O)(=O)N3CCCCC3)c2)n1 | -5
O=C1c2sc3nc4ccccc4n3c2C(=O)N1c1ccccc1Cl | 85* | HIV RNase H inh-2=72*
COc1ccc(CNC(=O)CSc2nnc(C)s2)cc1 | 2
O=C(Nc1ccccc1)Nc1ccccn1 | -10
O=C(COc1ccc(Cl)cc1Cl)NC(=O)N1CCOCC1 | 2
Cn1c(=O)oc2cc(S(=O)(=O)NCCC(=O)NCCc3ccccc3)ccc21 | -8
C=CCn1c2ccccc2c2nnc(SCN3C(=O)c4ccccc4C3=O)nc21 | -22
COC(=O)c1ccc(C)c(NS(=O)(=O)c2ccc(OC)cc2)c1 | -61
COc1ccc(N2CCN(c3nc4c(c(=O)[nH]c(=O)n4C)n3CCCc3ccccc3)CC2)cc1 | 2
CCOc1ccc(C2C(C#N)=C(N)SC(N)=C2C#N)cc1OC | 69* | HIV RNase H inh-2=5
CCOC(=O)N1CC=C2C(C#N)=C(N)C(C#N)(C#N)[C@H](c3ccsc3)[C@H]2C1 | 6
CCN1CCCC1CNC(=O)c1ccc(CS(=O)(=O)c2ccccc2C)o1 (centres undefined) | -10
CC(=O)Cc1nsc(NC(=O)c2ccc(-c3cccc(C(F)(F)F)c3)o2)n1 | 1
CCC(C)[C@H](N)c1nnc(SCc2cccc(F)c2)o1 (some centres undefined) | -11
O=C(Nc1nnc(C2CC2)o1)c1ccc(S(=O)(=O)N2CCCc3ccccc32)cc1 | 2
Clc1ss/c(=N\c2ccccn2)c1Cl | 68* | HIV RNase H inh-2=41
SMILES | HIV RNase H inh-1 | others
O=S(=O)(c1ccccc1)n1ccc2ccccc21 | -112
CCCNC(=O)NC(=O)COC(=O)c1ccc(OC)c(S(=O)(=O)N2CCCc3ccccc32)c1 | -32
Cc1cc(C)nc(SCC(=O)N2CCCCC2)n1 | -30
CC(Cc1ccc(O)c(O)c1)C(C)Cc1ccc(O)c(O)c1 (centres undefined) | 99* | HIV RNase H inh-2=59*
Cc1nnc(NC(=O)c2cccc(F)c2)s1 | -4
O=C(COC(=O)c1ccco1)Nc1ccc(Br)cc1 | -2
c1ccc(-c2nn3c(-c4ccncc4)nnc3s2)nc1 | 64* | HIV RNase H inh-2=47
c1ccc(Cc2nnc3sc(-c4ccc5c(c4)OCO5)nn23)cc1 | 85* | HIV RNase H inh-2=49
